# MCF10A rereplic: inducers of DNA re-replication in MCF 10A breast cells. AID 624296. 2.9% of 350,000 active. MCF 10A DNA re-replication, Hoechst nuclear intensity, 48 h. Potency, µM (series often up to 46.1 µM), without a hit: at the highest dose activity, positive = re-replication, actives largely listed as activators; note: % of control where 0% means no effect; nearly all actives have a fitted effect of over 50% in size
# SW480 rereplic: inducers of DNA re-replication in SW480 colon cancer cells | AID 624297 | SW480 DNA re-replication, Hoechst DNA content imaging, 48 h | Potency, µM (doses to about 46.1 µM), without a hit: at the highest dose re-replication activation, hits mostly activators | 1.8% of 340,000 active; note: % of control where 0% means no effect; nearly all actives have a fitted effect of over 55% in size
#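 250 cells/well; 23 nL cpd via pin tool; 48 hr, 37 C, 5% CO2; Hoechst 40 min; imager read of total nuclear intensity, ex 405/em 500-530 nm.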
# HT1080 IDH1KD tx: toxicity to HT-1080 IDH1 knockdown cells (counter line). HT-1080 IDH1 knockdown viability, ATP luminescence, 48 h. Potency, µM (series often up to 46.1 µM), for inactives: top-dose activity, negative = toxicity, hits mostly cytotoxic. 2% of 360,000 active. AID 686971;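 note: 0% = DMSO wells and -100% = cell-free medium wells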
#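 % activity derives from luminescence (CellTiter-Glo), normalised to DMSO and no-cell wells. HT-1080-IDH1KD cells, 750/well, had 48 h compound exposure at 37 °C.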
# HT1080-NT tox: kills 2HG-producing HT-1080-NT fibrosarcoma cells | 1.6% of 360,000 active | AID 686970 | Potency, µM (highest dose often 46.1 µM), for the others: top-dose activity, negative = less viability, actives largely listed as cytotoxic | HT-1080-NT fibrosarcoma viability, CellTiter-Glo ATP luminescence, 48 h;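 note: NT is the 2HG producing partner of a matched IDH1 knockdown line; 0% = DMSO-treated cells and -100% = media-only wells without cells; nearly all actives have a fitted effect of over 55% in size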
#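 Fibrosarcoma NT cells, 750 per well in 5% FBS RPMI, were exposed to compound for 48 hours. Viability: CellTiter-Glo luminescence.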
# KB-3-1 tox: kills parental KB-3-1 adenocarcinoma cells; KB-3-1 viability, CellTiter-Glo ATP luminescence, 72 h; Potency, µM (titrated, usually from 46.1 µM), most hits filed as cytotoxic; 1.4% of 400,000 active; AID 1347075; note: % is set by controls: 0 for no effect and ±100 for the full control effect; nearly all actives have a fitted effect of over 60% in size
#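 Parental KB-3-1 viability, qHTS format: 72 h compound exposure, 37 °C; CellTiter-Glo; media-only wells and DMSO plates as controls; concentration-effect fits on corrected data.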
# KB-V1 cytotox: KB-V1 MDR subline cytotoxicity | Potency, µM (top dose mostly 46.1 µM), most hits filed as cytotoxic | 3.4% of 400,000 active | KB-V1 MDR cells viability, CellTiter-Glo, 72 h; note: % is set by controls: 0 for no effect and ±100 for the full control effect; nearly all actives have a fitted effect of over 60% in size
#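 Luminescent ATP read-out (CellTiter-Glo, 10 min) measures survival of drug-selected KB-V1 MDR cells after 72 h, 37 degrees C compound exposure. Medium: phenol-red-free DMEM, 10% FBS. Values from fitted concentration-response curves.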
# Numbers without * were called inactive; i = inactive; ? = inconclusive; . = not tested or not shown. Rows were chosen to be rich in hits. Some 7.9% of all compounds tested hit in one or more screens of this group. Calls come from the whole dose curve; as a rule, active = well fitted curve in the direction sought with a large enough effect; inconclusive = small, poorly fitted or top-dose-only effect, or another doubt; inactive = no such curve, though single readings can be large; an effect the other way counts as inactive or inconclusive. Potency is the fitted concentration of half-maximal effect.
SMILES,MCF10A rereplic,SW480 rereplic,HT1080 IDH1KD tx,HT1080-NT tox,KB-3-1 tox,KB-V1 cytotox
NS(=O)(=O)c1cccc(NC(=O)CSc2nnnn2-c2ccccc2)c1,?,111.7%,-6.8%,19.5%,i,?
O=C(Nc1ccc(C(F)(F)F)cc1)c1cc(-c2cccnc2)nc2ccc(Br)cc12,5.17µM*,?,5.0%,11.3%,i,?
C(=N\Nc1nc2ccccc2[nH]1)/c1ccccc1,2.9%,-1.5%,6.3%,-0.7%,i,?
COc1ccccc1NC(=O)C/C(N)=N/OCC(=O)Nc1cccc(Cl)c1,-4.7%,-3.0%,11.6%,7.7%,i,18.4µM*
Cc1cccc(/C=N/NC(=O)c2cc(-c3cccnc3)nc3c2c(C)nn3-c2ccccc2)c1,?,-1.6%,9.3%,17.0%,i,14.6µM*
O=C(NNc1c2ccccc2nc2ccccc12)c1ccc(O)cc1,-3.9%,5.7%,-19.6%,-7.1%,i,i
CC1(C(=O)Nc2ccc3c(c2)OCO3)Cc2c(-c3cccc(C(F)(F)F)c3)ccnc2O1 (centres undefined),.,.,11.6µM*,?,?,?
CC1CCCN(CCCNC(=O)c2cc3c(Cl)nc4ccccc4c3s2)C1 (centres undefined),?,?,23.1µM*,?,i,i
Cc1cccc(CNC(=O)C2CCC(=O)N(C3CCCCCC3)C2)c1 (centres undefined),5.5%,-9.1%,5.3%,4.4%,i,i
C(=C\c1ccccc1)/CN1CCN(c2ncnc3c2oc2ccccc23)CC1,78.7%,19.4%,?,?,?,3.66µM*
N#CC1=C(SCC(=O)NC23CC4CC(CC(C4)C2)C3)NC(=O)C(C#N)C12CCCCC2 (centres undefined),16.4µM*,13.2%,?,?,?,11.6µM*
CCCCOc1ccc(-c2nnn(CC(=O)NCc3ccco3)n2)cc1,2.8%,1.2%,7.94µM*,7.08µM*,?,4.11µM*
Cc1ccccc1Nc1nc(N)nc(CSc2nc3ccccc3c(=O)n2CCCO)n1,-4.2%,4.3%,-20.1%,?,i,i
C[C@@H](NC(=O)Cn1ccc(N)nc1=O)c1cccc2ccccc12,-22.7%,-7.3%,6.9%,7.7%,i,i
CN1C(=O)C2(NC(=O)c3ccccc3N2C)c2ccccc21 (centres undefined),-5.0%,-6.2%,-0.2%,-6.0%,i,i
CC(C)OCCCNC(=O)c1cc2c(=O)n(C)c3ccccc3c2n1C,1.0%,-2.0%,3.2%,-0.2%,i,?
CC1(C)CC(=O)C2=C(C1)OC(N)=C(C#N)C2C1CC=CCC1 (centres undefined),0.3%,-0.4%,-8.6%,26.1%,i,16.4µM*
Cc1cc(C)c(NC(=O)CSc2nc3ccc(NC(=O)CSc4nnnn4Cc4ccccc4)cc3s2)c(C)c1,18.7%,-3.0%,6.9%,-25.4%,i,6.51µM*
C#CC[N+](C)(C)CCCCCCCCCC,?,20.6µM*,11.6µM*,?,3.66µM*,i
Cc1ccc(S(=O)(=O)N2CCN(C(=O)c3ccc(N4CCCC4)c([N+](=O)[O-])c3)CC2)cc1,2.3%,?,11.1%,-0.3%,i,?
Cc1cccc(-n2cc(CNCCc3nc(C)cc(C)n3)c(-c3cccc(F)c3)n2)c1,4.11µM*,23.1µM*,?,?,i,i
COc1ccc(C(=O)Nc2cccc([N+](=O)[O-])c2)cc1Br,5.4%,-8.1%,-29.2%,?,i,i
COc1ccc(C(=O)/C=C/c2cn(CC(O)CN3CCOCC3)c3ccccc23)cc1 (centres undefined),14.6µM*,14.6µM*,?,?,i,i
Cc1cc(C(=O)CCl)c(C)n1-c1ccon1,?,11.6µM*,20.6µM*,-28.0%,?,?
CC1CCN(C(=O)CSc2nc(-c3ccc(F)cc3)cc(C(F)(F)F)n2)CC1,.,.,.,.,i,?
SMILES,MCF10A rereplic,SW480 rereplic,HT1080 IDH1KD tx,HT1080-NT tox,KB-3-1 tox,KB-V1 cytotox
Cc1cccc(NC(=O)CN2C(=O)COc3ccc(S(=O)(=O)Nc4ccccc4)cc32)c1C,.,.,.,.,i,i
Cc1ccc(C2=CSC3=NCCN23)cc1,7.31µM*,0.1%,3.8%,5.9%,i,i
Cc1cc(Cl)c(S(=O)(=O)N2CCSCC2)cc1OCC(=O)NC1CCCCC1,?,?,-21.5%,?,?,3.66µM*
O=C1OC(c2ccc(F)cc2)=N/C1=C\C=C/c1ccccc1,0.7%,-13.8%,5.0%,4.3%,i,i
Cc1ccc2cccc(NC(=O)C(C)(C)Oc3ccc(Br)cc3)c2n1,.,.,.,.,i,i
O=c1c2ccccc2oc2cc(NCCCn3ccnc3)ccc12,20.6µM*,?,1.0%,0.4%,i,i
COc1ccccc1CNC(=O)CCn1cnc2ccccc2c1=O,.,.,.,.,i,?
Cc1ccc(C(=O)/C=C/c2cn(CC(O)CN3CCOCC3)c3ccccc23)cc1 (centres undefined),13µM*,20.6µM*,?,?,?,i
Cc1cc(F)ccc1C(O)c1ncc(-c2ccccc2Cl)[nH]1 (centres undefined),.,.,?,-19.2%,i,i
O=C(Cn1nc2sc3ccccc3n2c(=O)c1=O)c1ccc(Cl)cc1,1.1%,?,1.3%,-2.8%,i,i
COc1ccc(CN2CCC[C@]3(N[C@H](c4ccc(C(F)(F)F)cc4)[C@@H]4C(=O)N(Cc5ccccc5)C(=O)[C@@H]43)C2=O)cc1,.,.,-22.9%,-15.4%,i,i
CCOc1ccc(NC(=O)CN(C)C(=O)c2cn(-c3ccc(C)cc3)nc2-c2cccc(OC)c2)cc1OCC,?,-4.6%,-2.0%,-4.2%,i,5.8µM*
COc1ccc(NC(=O)C2Cc3c(-c4ccc5c(c4)OCO5)ccnc3O2)cc1OC (centres undefined),.,.,16.4µM*,?,?,i
CCCCc1c(-c2ccccc2F)ncn1CCc1ccccc1OC,.,.,?,?,?,14.6µM*
Cc1cccc(NC(=O)c2ccc([N+](=O)[O-])s2)n1,11.0%,-0.8%,?,?,i,i
COc1cc(-c2noc(C3CC(=O)N(c4cc(C)ccc4C)C3)n2)cc(OC)c1OC (centres undefined),.,.,.,.,i,i
CC(=O)N1N=C(c2cccc(Br)c2)OC12CCCC2,0.3%,0.9%,4.1%,14.4%,i,?
